The supplement of paper PMC10646978
± gives the standard deviation.

How the values were obtained:
Conditions in all cases: modulator concentration 10 µM
[1] = test system: RAW-Dual (murine macrophage reporter line); experiment: NF-kB reporter (SEAP) activity fold change vs agonist alone; higher = enhanced NF-kB activity
In short: (§1)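 In 384-well plates holding 50 000 RAW-Dual murine macrophage reporter cells per well, compound at 10 μM final was pre-incubated for 1 hour at 37 °C, after which a PRR agonist was added overnight. Supernatant SEAP read with QUANTI-Blue at 620 nm absorbance reported NF-κB, and Lucia luciferase read with QUANTI-Luc luminescence reported IRF. Fold change values come from dividing each reporter signal by the mean of agonist-only control wells on the same plate, averaged over replicate plates with propagated errors.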

[2] = test system: RAW-Dual (murine macrophage reporter line); experiment: IRF reporter (Lucia luciferase) activity fold change vs agonist alone; higher = enhanced IRF activity
In short: as §1

[3] = test system: RAW-Dual (murine macrophage reporter line); experiment: viability score (confluency relative to resting cells, overnight) (fraction); higher = more viable, active = viable (0.7 or more)
In short: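 RAW-Dual macrophages in 384-well plates were exposed overnight to compound at 10 μM final. Confluency was imaged with IncuCyte, and two confluency masks were generated with IncuCyte software over all imaged wells. The viability score is confluency expressed relative to resting cells. Compounds were called viable if both masks exceeded 70% of resting cells.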

[4] = agonist: CpG ODN 1826 0.5 ug/mL

SMILES	NF-kB reporter [1, 4]	NF-kB reporter ([1]; agonist: LPS 0.1 ug/mL)	NF-kB reporter ([1]; agonist: MPLA […])	IRF reporter ([2]; agonist: 3'3'-cGAMP 10 ug/mL)	IRF reporter ([2]; agonist: LPS 0.1 ug/mL)	IRF reporter ([2]; agonist: MPLA […])	viability score [3]
CC1=CC(=NS(=O)(=O)c2ccc(C)cc2)C=C(Cl)C1=O	0.635 ± 0.068	0.706 ± 0.038	0.68 ± 0.062	0.451 ± 0.02	0.611 ± 0.04	0.428 ± 0.038	0.89 (active)
CC(=O)N[C@H]1[C@H]([C@H](O)[C@H](O)CO)OC(C(=O)O)=C[C@@H]1NC(=N)N	1.12 ± 0.27	0.945 ± 0.12	1.02 ± 0.066	0.919 ± 0.04	1.3 ± 0.24	1.08 ± 0.12	1.01 (active)
N=C(N)Nc1nc(CSCCC(=N)NS(N)(=O)=O)cs1	1.09 ± 0.1	0.992 ± 0.059	1.06 ± 0.039	0.967 ± 0.064	0.898 ± 0.036	1.02 ± 0.088	0.995 (active)
Cc1c(C)c2c(c(C)c1O)CCC(C)(CCCC(C)CCCC(C)CCCC(C)C)O2 (configuration not stated)	1.02 ± 0.085	0.997 ± 0.052	1.06 ± 0.023	0.92 ± 0.057	0.965 ± 0.13	0.994 ± 0.1	0.987 (active)
CCCCc1c(C)nc(NN=C(C)c2cccc([N+](=O)[O-])c2)nc1O	0.954 ± 0.081	0.941 ± 0.092	1.11 ± 0.1	0.912 ± 0.032	1.12 ± 0.15	1.18 ± 0.19	1.01 (active)
COc1ccccc1-c1cc(-c2ccccc2)nc(SCC(=O)c2cc3ccccc3oc2=O)c1C#N	0.981 ± 0.058	1.02 ± 0.066	0.966 ± 0.061	0.879 ± 0.034	1.45 ± 0.16	1.07 ± 0.1	1 (active)
COc1ccccc1OCCNCC(O)COc1cccc2[nH]c3ccccc3c12 (configuration not stated)	0.0926 ± 0.0072	0.894 ± 0.057	0.892 ± 0.084	1.26 ± 0.086	1.53 ± 0.11	1.53 ± 0.16	0.957 (active)
Cc1cc(OCC(=O)NNC(=O)COc2ccc(Br)cc2Br)cc(C)c1Cl	0.961 ± 0.098	0.857 ± 0.13	0.985 ± 0.036	0.895 ± 0.15	0.987 ± 0.051	0.98 ± 0.086	0.945 (active)
COc1ccc(NC(=O)c2cn(-c3cc(N4CCSCC4)ncn3)cn2)cc1	1.04 ± 0.058	1.13 ± 0.091	0.939 ± 0.041	1.03 ± 0.069	1.13 ± 0.23	1.07 ± 0.33	0.997 (active)
CCOC(=O)C1=C(COCCN)NC(C)=C(C(=O)OC)C1c1ccccc1Cl.O=S(=O)(O)c1ccccc1 (configuration not stated)	0.921 ± 0.14	1.33 ± 0.18	3.73 ± 0.3	0.449 ± 0.058	1.55 ± 0.2	5.89 ± 1.2	0.0981 (inactive)
Cc1ccc(OCC(=O)N2CCN(c3ccc(-n4cncn4)nn3)CC2)c(C(C)(C)C)c1	1.11 ± 0.13	0.971 ± 0.085	1.27 ± 0.037	0.964 ± 0.07	0.948 ± 0.099	0.87 ± 0.15	0.999 (active)
COc1ccc(C=NNc2nc(Nc3ccc(C)cc3Br)nc(N3CCOCC3)n2)c(OC)c1	0.238 ± 0.024	1.13 ± 0.13	1.84 ± 0.18	0.649 ± 0.067	1.67 ± 0.23	2.01 ± 0.27	1.05 (active)
C(#Cc1ccc(C=Nc2nccs2)cc1)c1ccccc1	0.714 ± 0.18	0.935 ± 0.17	0.892 ± 0.1	0.176 ± 0.029	1.09 ± 0.16	1.15 ± 0.17	0.997 (active)
Clc1ccc(CN2CCN(CCn3ccnc3-c3ccccc3)CC2)cc1	0.584 ± 0.055	1.29 ± 0.12	1.37 ± 0.2	0.841 ± 0.042	1.27 ± 0.086	1.13 ± 0.22	0.993 (active)
N#C[C@@H]1C[C@@H]2C[C@@H]2N1C(=O)[C@@H](N)C12CC3CC(CC(O)(C3)C1)C2.O	1.06 ± 0.083	0.968 ± 0.15	0.955 ± 0.024	0.956 ± 0.066	0.921 ± 0.068	0.871 ± 0.074	0.999 (active)
Cl.Cn1cc(C(=O)[C@@H]2CCc3nc[nH]c3C2)c2ccccc21	0.806 ± 0.078	0.83 ± 0.11	0.878 ± 0.027	0.906 ± 0.056	0.973 ± 0.11	1.01 ± 0.078	0.997 (active)
O=C(CCCCCN1C(=O)c2cccc3cccc(c23)C1=O)NCCO	0.954 ± 0.082	1.01 ± 0.082	0.872 ± 0.074	0.886 ± 0.036	1.29 ± 0.086	1.19 ± 0.14	1 (active)
O=C(Nc1ccccn1)c1ccc(OCC2CCCO2)nc1 (configuration not stated)	1.12 ± 0.064	1.02 ± 0.077	1 ± 0.031	0.936 ± 0.077	1.04 ± 0.059	1.04 ± 0.1	0.997 (active)
O=C(CN(c1cc(Cl)cc(Cl)c1)S(=O)(=O)c1ccccc1)N1CCCCCC1	1.06 ± 0.13	1.13 ± 0.1	1.13 ± 0.068	0.943 ± 0.14	0.991 ± 0.062	0.875 ± 0.057	0.996 (active)
COc1cccc2c1C(=O)c1c(O)c3c(c(O)c1C2=O)C[C@@](O)(C(=O)CO)C[C@@H]3O[C@@H]1C[C@H](N)[C@@H](O)[C@H](C)O1 [Prestw-1752]	0.219 ± 0.025	0.0896 ± 0.013	0.169 ± 0.016	0.264 ± 0.011	0.185 ± 0.05	0.33 ± 0.053	0.458 (inactive)
Cc1cccc(-c2cc3nc(C)c(Cl)c(O)n3n2)c1	1.04 ± 0.058	1.04 ± 0.091	0.948 ± 0.025	1.04 ± 0.039	1 ± 0.1	1.04 ± 0.24	0.996 (active)
CCOc1ccc(OCCCCOc2cccc(C)c2)cc1	0.961 ± 0.094	1.11 ± 0.074	0.932 ± 0.082	1 ± 0.051	1.27 ± 0.18	1.07 ± 0.068	1.01 (active)
Cl.NCc1ccc(S(N)(=O)=O)cc1	0.998 ± 0.097	0.965 ± 0.047	0.998 ± 0.078	0.964 ± 0.058	0.962 ± 0.038	0.928 ± 0.13	1 (active)
O=C1C(Cl)=C(N2CCCCC2)C(=O)N1c1ccc(Cl)c(Cl)c1	0.687 ± 0.14	1.07 ± 0.084	1 ± 0.15	0.911 ± 0.047	1.09 ± 0.11	1.22 ± 0.27	1 (active)
CCCCNCCCCOc1ccc(C)cc1C(C)(C)C	0.441 ± 0.12	0.167 ± 0.036	1.38 ± 0.048	0.0798 ± 0.034	0.201 ± 0.056	2.6 ± 0.65	0.0697 (inactive)
CCCC(C(=O)OCCN(CC)CC)(c1ccccc1)c1ccccc1.Cl	0.851 ± 0.066	0.924 ± 0.11	0.978 ± 0.084	0.972 ± 0.055	1.03 ± 0.27	1.03 ± 0.39	1.02 (active)
